The whole screen tested about 340,000 compounds, of which about 1,000 (0.29%) were called active. Rule as the data show it: inconclusive = inhibition above about 29% without an active follow-up result; inactive = below that. A selection follows. Entries with a potency or affinity are not part of this list.
Molecular target: Genome polyprotein (Dengue virus type 2 (strain 16681-PDK53)) (UniProt P29991)
Assay: flavivirus cap methylation enzyme inhibition – biochemical, confirmation dose response, primary screen (AID 588689)
Conditions: Dengue-2 NS5 methyltransferase capping enzyme assay, at 25 µM, stronger effect = higher value
[1] = measured here: pilot screen replicate inhibition

SMILES	inhibition	inhibition [1]
CCOc1ccc(OCc2ccc(C(=O)N(CC)CC)cc2)cc1	-20% (inactive)	
CCn1c(CSc2nccn2C)nc2cc(C(=O)O)ccc21	1.61% (inactive)	
CCn1c(CSc2nnc(-c3ccncc3)n2C)nc2cc(C(=O)O)ccc21	7.11% (inactive)	
O=C(CCn1c(=O)oc2ccc(Cl)cc21)NCCCN1CCOCC1	-12.3% (inactive)	
CCOc1ccc2nc(SCC(=O)NC3CCCc4ccccc43)sc2c1 (configuration not stated)	-8.65% (inactive)	
O=C1NC2(CCCCCC2)Cc2ccccc21	-4.23% (inactive)	
Cc1cc(SCC(=O)Nc2ccccc2)n2ncc(-c3ccccc3)c2n1	-3.11% (inactive)	
Cc1ccc(NC(=O)c2ccc(-n3cccn3)c([N+](=O)[O-])c2)cc1	0.68% (inactive)	
O=C1c2ccccc2C(O)(c2ccccc2)N1c1ccncc1 (configuration not stated)	-5.22% (inactive)	
Cc1ccc(N2C(=O)c3ccccc3C2(O)c2ccccc2)cc1 (configuration not stated)	-0.39% (inactive)	
CC1CN(C(=O)c2nn(C)cc2[N+](=O)[O-])CC(C)O1 (configuration not stated)	-1.37% (inactive)	
CCCCn1c(-c2cccnc2)nc2cc3[nH]c(=O)c(C(C)C)nc3cc21	4.01% (inactive)	
COc1ccccc1OCC#CCSc1ncccn1	-53.6% (inactive)	
C#CCN(C[C@H]1[C@H](OC(=O)Nc2cccs2)[C@H](OC(=O)Nc2cccs2)C[C@H]2C(=O)N(c3ccccc3)C(=O)[C@@H]12)S(=O)(=O)c1ccc(C)cc1	2.32% (inactive)	
COc1ccc(S(=O)(=O)/C(C#N)=C/Nc2cccc(F)c2)cc1	-2.28% (inactive)	
Cc1ccc(F)c(NC(=O)CCc2ccccc2)c1	-5.56% (inactive)	
Cc1ccc(NC(=O)/C(C#N)=N/Nc2ccc(C(=O)O)cc2)c(C)c1	3.18% (inactive)	
Cc1ccc(C)c2[nH]c(=O)c(CCNS(=O)(=O)c3ccccc3)cc12	-0.7% (inactive)	
COc1cc(/C=C2\SC(=S)N(CCC(=O)Nc3ccccc3)C2=O)cc(OC)c1OC	0% (inactive)	
COc1cc(/C=C2\SC(=S)N(Nc3ccccc3)C2=O)cc(OC)c1OC	-1.38% (inactive)	
Cc1ncsc1CCOC(=O)C12CC3CC(CC(C3)C1)C2	-12.1% (inactive)	
CCOC(=O)c1c(C)nc(C)c(C(=O)OCC)c1-c1ccc(OC)cc1	0.8% (inactive)	
O=C(NC(Cc1c[nH]c2ccccc12)C(=O)Nc1ccc(OC(F)(F)F)cc1)c1cccs1 (configuration not stated)	-0.91% (inactive)	

SMILES	inhibition	inhibition [1]
O=C1C(=O)c2c(ccc3ccccc23)-c2ccccc21	8.87% (inactive)	
O=C1C=C(O)c2cccc(O)c2C1=O	10.9% (inactive)	
COc1cc(C2CC(=O)c3c(O)cc(O)cc3O2)ccc1O (configuration not stated)	-4.19% (inactive)	
COc1c(CC=C(C)C)cc(C2CC(=O)c3c(O)cc(O)cc3O2)cc1CC=C(C)C (configuration not stated)	1.45% (inactive)	
O=C(Nc1ccccn1)c1ccc(Cl)c(S(=O)(=O)N2CCCC2)c1	-10.4% (inactive)	
O=C(CCN1CCN(CCO)CC1)Nc1cccc(Br)c1	0% (inactive)	
N#Cc1cc([N+](=O)[O-])ccc1NC(=O)COC(=O)C1CC2CCCC(C1)C2=O (configuration not stated)	-2.16% (inactive)	
COc1cc(/C=N/NC(N)=O)ccc1OCC(=O)Nc1ccc(C)c(C)c1	-9.1% (inactive)	
CCOc1cc(/C=N\Nc2ccc([N+](=O)[O-])cc2)ccc1OCC(=O)Nc1ccc(C)c(C)c1	22% (inactive)	
CCC(=O)Nc1nnc(-c2cccs2)s1	-6.55% (inactive)	
CCN(CC)S(=O)(=O)c1ccc(OC)c(NS(=O)(=O)Cc2ccccc2)c1	-2.33% (inactive)	
COc1cc(/C=C2/SC(N)=NC2=O)ccc1Oc1ccc([N+](=O)[O-])cc1[N+](=O)[O-]	4.51% (inactive)	
COc1ccc([N+](=O)[O-])cc1NS(=O)(=O)Cc1ccccc1	-3.44% (inactive)	
COc1ccc(NS(=O)(=O)Cc2ccccc2)cc1OC	0% (inactive)	
CSc1ccc(S(=O)(=O)Nc2ccc3c(c2)NC(=O)CC3)cc1	0% (inactive)	
CN(CC(=O)Nc1ccc(Cl)c(C(F)(F)F)c1)C(=O)c1cccc2cccnc12	2.2% (inactive)	
Cc1ccc(O)c(NC(=O)Cc2ccc3ccccc3c2)c1	-11.9% (inactive)	
CC(NC(=O)CCNS(=O)(=O)c1cccc2nonc12)c1ccccc1 (configuration not stated)	-6.33% (inactive)	
O=Cc1cn(CCC(=O)O)nc1-c1cccc(Cl)c1	-3.9% (inactive)	
O=C(O)CCn1cc(C(=O)O)c(-c2ccccc2)n1	-1.47% (inactive)	
CCOC(=O)/C(C#N)=C/c1cn(CCC(=O)O)nc1-c1cccc(Cl)c1	-8.58% (inactive)	
NC(=S)N/N=C/c1cn(CCC(=O)O)nc1-c1cccc(Br)c1	-15.9% (inactive)	
O=Cc1cn(CCC(=O)O)nc1-c1cccc(Br)c1	14.3% (inactive)	

SMILES	inhibition	inhibition [1]
Cc1ccc(-c2nn(CCC(=O)O)cc2/C=C\C(=O)c2ccc(Br)cc2)cc1	7.02% (inactive)	
O=C(O)CCn1cc(/C=C2\NC(=S)N(c3ccccc3)C2=O)c(-c2ccc(Br)cc2)n1	3.12% (inactive)	
O=C(O)CCn1cc(/C=C2/NC(=S)N(c3ccccc3)C2=O)c(-c2ccccc2)n1	2.91% (inactive)	
Cc1ncc(C(O)c2ccc(N(C)C)cc2)n1Cc1ccccc1 (configuration not stated)	0% (inactive)	
CC(C)C(C(=O)NC1CCCC1)N(Cc1ccco1)C(=O)CNS(=O)(=O)c1ccccc1 (configuration not stated)	-8.96% (inactive)	
CCn1c(=O)n(CC)c2cc(N3CCCC3)c(NC(=O)c3ccc(OC)c(Br)c3)cc21	-2.72% (inactive)	
O=c1ccc(-c2ccc(S(=O)(=O)NCc3cccc(Br)c3)s2)n[nH]1	-1.36% (inactive)	
CCCCNC(=O)CN(Cc1ccco1)S(=O)(=O)c1ccc(C(C)=O)cc1	-2.95% (inactive)	
O=C(O)CC1CCC(=C(Cl)Cl)C1 (configuration not stated)	4.83% (inactive)	
Cc1ccc(S(=O)(=O)N(CC(=O)Nc2cccc(C(F)(F)F)c2)C(=O)N2CCN(C)CC2)cc1	-4.32% (inactive)	
CCn1c(SCC(=O)NC)nnc1C(C)C	4.79% (inactive)	
Cc1ccccc1-c1c(C)oc2cc(O)ccc2c1=O	1.35% (inactive)	
COCCN(C(=O)COC(=O)CCc1ccccc1)c1c(N)n(Cc2ccccc2)c(=O)[nH]c1=O	0% (inactive)	
O=C(O)CCn1cc(/C=C/C(=O)c2ccc(Cl)cc2)c(-c2ccc(Br)cc2)n1	12.8% (inactive)	
O=C(O)CCn1cc(/C=C\C(=O)c2ccc(Cl)cc2)c(-c2cccc(Br)c2)n1	26% (inactive)	
CCOc1ccc(NC(=O)CSc2nc(C3CC3)nc3ccccc23)cc1	15.3% (inactive)	
CCOC(=O)c1c(NC(=O)C(Sc2ccccc2)c2ccccc2)sc(C(N)=O)c1C (configuration not stated)	2.74% (inactive)	3.33%
O=c1c2ccccc2[nH]c(=S)n1-c1cccc(S(=O)(=O)N2CCCC2)c1	-8.01% (inactive)	
CC[C@H](C)/C=C(C)/C=C/C1=CC2=CC(=O)[C@]3(C)OC(=O)[C@@H](C(C)=O)[C@@H]3C2=CO1	7.68% (inactive)	
CCC(C)/C=C/C1=CC2=C(Cl)C(=O)C3(C)OC(=O)C(C(=O)C(C)C(C)O)C3C2=CO1 (configuration not stated)	4.35% (inactive)	
O=C(Cn1ncc2c([nH]c3ccccc32)c1=O)NCCCN1CCN(c2ccccc2)CC1	0% (inactive)	
C=CCn1cc(C(=O)NCC2CCCO2)c(=O)c2cc(S(=O)(=O)N3CCCCCC3)ccc21 (configuration not stated)	-3.55% (inactive)	
S=c1[nH]nc(Cc2cccs2)n1-c1ccccc1	-2.82% (inactive)	

SMILES	inhibition	inhibition [1]
CC(C)(C)c1nnc(NC(=O)C2CCN(c3ncccn3)CC2)s1	-2.45% (inactive)	
COc1cc(/C=C2/C(=O)N(c3ccc(C)c(C)c3)N=C2C)cc([N+](=O)[O-])c1O	9.88% (inactive)	-3.04%
CC1=NN(c2ccc([N+](=O)[O-])cc2)C(=O)/C1=C\N(C)C	-9.46% (inactive)	
O=C(c1ccccc1)c1ccc(Oc2ccc([N+](=O)[O-])cc2[N+](=O)[O-])cc1	-2.33% (inactive)	
COc1cc(/C=C2/SC(=O)NC2=O)ccc1Oc1ccc([N+](=O)[O-])cc1[N+](=O)[O-]	23.6% (inactive)	
O=C(c1ccc(Cl)s1)N1CCc2ccccc21	-1.37% (inactive)	
O=C(CCN1CCCCC1=O)NC1CCCN(Cc2ccc(Cl)cc2)C1 (configuration not stated)	-5.2% (inactive)	
O=C1NC(=O)/C(=C\c2ccccc2Oc2ccc(F)c(F)c2)S1	24.6% (inactive)	
Cc1ccc(Oc2ccccc2/C=C2\SC(=O)N(C)C2=O)cc1	0% (inactive)	5.03%
O=C1NC(=O)/C(=C/c2ccccc2Oc2ccc(Cl)cc2)S1	-4.16% (inactive)	
CN1C(=O)/C(=C/c2ccccc2OCc2ccc(F)cc2)N(C)C1=S	-7.89% (inactive)	
CCOC(=O)CN(C(=O)CNC(=O)c1ccco1)C(C(=O)NC1CCCC1)c1ccccc1OCC (configuration not stated)	-1.62% (inactive)	
NS(=O)(=O)c1ccc(CCNC(=O)CCNS(=O)(=O)c2ccccc2C(F)(F)F)cc1	0% (inactive)	
C/C(=N\NS(=O)(=O)c1ccccc1)c1cccc(NC(=O)c2cccc(Cl)c2)c1	-5.93% (inactive)	
COc1cccc(NC(=O)CN(C)C(=O)CN2C(=O)c3ccc([N+](=O)[O-])cc3C2=O)c1	-7.27% (inactive)	
CS(=O)(=O)c1ccc(C(=O)OCC(=O)c2ccc(Cl)s2)cc1	4.34% (inactive)	
CCCCCNC(=O)C1CCC(Cn2c(=S)[nH]c3ccccc3c2=O)CC1 (configuration not stated)	-0.74% (inactive)	
O=C(O)c1ccccc1Nc1ccccc1C(=O)O	4.09% (inactive)	
COc1cccc(Nc2ccccc2C(=O)O)c1	-2.96% (inactive)	
COc1ccccc1/C(C)=N/NC(=O)c1nnn(-c2nonc2N)c1C(C)C	-2.62% (inactive)	

Reference: PubChem BioAssay AID588689 (Southern Research Specialized Biocontainment Screening …, 2011)
